Laboratory results taken from PubChem BioAssay.
Results filed as inconclusive are left out. Calls of active or inactive are those of the source.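 Rule for the calls, unless noted: active = inhibition above 54%, about 3 SD of non-fluorescent compounds; inactive = the rest.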

Tests used:
[1] = rapamycin-like changes in RPL19A-GFP expression – cell-based, S. cerevisiae, multiplex flow cytometry, primary screen (AID 1862; in the data active = percent of DMSO control GFP below about 86%;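 note: lower values mimic rapamycin by blocking the RPL19A rise seen in DMSO cells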); conditions: S. cerevisiae RPL19A-GFP strain, flow cytometry fluorescence, 3 h; at 10 µM; stronger effect = lower value
[2] = TOR pathway GLN3 branch reporter MEP2-GFP changes – S. cerevisiae, multiplex flow cytometry, primary screen (AID 1867;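 active = GFP response, as percent of the DMSO control, above the screen-wide mean plus 3 SD, about 139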;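 note: median GFP channel fluorescence of barcode-gated MEP2-GFP cells measured by flow cytometry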); conditions: S. cerevisiae MEP2-GFP strain, 3 h, at 10 µM, stronger effect = higher value, 100% means same as DMSO wells
[3] = TOR pathway RTG branch CIT2 reporter changes – S. cerevisiae, GFP fusion, multiplex flow cytometry, primary screen (AID 1870;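 active = percent response above a set limit, the screen-wide mean plus 3 SD, cut at about 130% in these data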;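 note: barcoded CIT2-GFP strain pooled with four other GFP strains with rapamycin as positive control; median GFP fluorescence per well over plate mean of DMSO wells so 100% = DMSO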); conditions: S. cerevisiae CIT2-GFP expression, 3 h, at 10 µM, stronger effect = higher value
[4] = TOR pathway LAP4-GFP level changes – S. cerevisiae, multiplex flow cytometry, primary screen (AID 1873;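 active = GFP signal, as percent of the solvent control, above the screen mean plus 3 SD, about 149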); conditions: S. cerevisiae LAP4-GFP expression, 3 h, at 10 µM, stronger effect = higher value
[5] = yeast AGP1-GFP level changes, GLN3 branch – cell-based, multiplex flow cytometry, S. cerevisiae, primary screen (AID 1887;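 active = GFP signal above the screen-wide mean plus 3 SD, that is over about 124.5% of the solvent control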;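 note: AGP1-GFP fusion strain of S. cerevisiae within a five-strain barcoded multiplex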); conditions: 3 h, at 10 µM, stronger effect = higher value
[6] = reduced mouse 2C T cell binding to pMHC/ICAM-1 vesicles – MLPCN validation set, flow cytometry, LFA-1/ICAM-1 modulator project, pilot screen (AID 2523;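 active = response below a set limit, under 55% cells CD8-positive and vesicle-bound, and CD8 cells' 90th-percentile brightness under 279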;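 for vesicle binding response: mean PE anti-B7-1 fluorescence of CD8+ cells relative to row control; 100% = QL9-loaded vesicles with DMSO vehicle in the same plate row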); conditions: 2C mouse CD8+ T cells, at 7 µM, stronger effect = lower value; double positive events: measured here: CD8+/vesicle+ event percentage
[7] = target: Integrin beta-1 (Homo sapiens) + Integrin alpha-4 (Homo sapiens) (UniProt P13612+P05556); test: alpha4beta1 integrin LIBS antibody binding reduction – U937 cells, HUTS-21 mAb, flow cytometry, validation set, VLA-4 allosteric modulator project, pilot screen (AID 2674;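 active = inhibition above 50%, about 3 SD of the validation set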;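 note: antibody binding induced by the VLA-4 ligand LDV present at three times its Kd; 0% = LDV ligand with antibody and no compound and 100% = antibody without LDV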); conditions: HUTS-21 LIBS mAb binding, at 6.7 µM, stronger effect = higher value, binding induced by LDV ligand
[8] = calorie-restriction mimetic ROS inhibitors, yeast – validation compound set, pilot screen (AID 2706;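 active = superoxide response below 65% of plate, a cut near 3 SD across the whole screen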;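 note: yeast exposed to compound for one week at 30 degrees C before staining; 100% = mean of all compound wells on the same plate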); conditions: S. cerevisiae aging, superoxide DHE fluorescence; at 10 µM; stronger effect = lower value
[9] = target: Beta-adrenergic receptor kinase 1 (Homo sapiens) (UniProt P25098); test: GRK2 binders displacing RNA aptamer, biochemical, validation, human GRK2, bead flow cytometry (AID 488806;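 active = aptamer binding inhibition above 30%, about 3 SD of noise from non-fluorescent compounds; inactive = inhibition at or below 30%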); conditions: bead-bound GRK2, FAM-aptamer displacement, at 10 µM, stronger effect = higher value
[10] = target: Beta-2 adrenergic receptor (Homo sapiens) (UniProt P07550); test: agonist-induced loss of surface beta2AR – cell-based, FAP fluorogen, flow cytometry, validation set, pilot screen (AID 504459;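 active = percent response above 42, roughly 3 SD of non-fluorescent test compounds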;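 note: agonist-driven loss of surface beta2AR via internalization measured by FAP dye flow cytometry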); conditions: Am2.2-beta2AR cells, at 10 µM, stronger effect = higher value
[11] = target: AP-2 complex subunit beta (Homo sapiens) (UniProt P63010); test: beta-arrestin/AP2 interaction blockers – biochemical, validation set, GST-AP2 beads, flow cytometry, pilot screen (AID 504541); conditions: FITC arrestin peptide, at 10 µM, stronger effect = higher value, AP2 beta2 appendage fragment, R879A mutant;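 note: AP2 carries R879A mutation and is captured from E. coli lysate; bead-bound FITC arrestin peptide fluorescence measuring arrestin peptide binding to AP2; 0% = DMSO wells and 100% = excess unlabeled arrestin peptide control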
[12] = cytosolic pH regulators acting via V-ATPase – S. cerevisiae, pHLuorin, HTS validation (AID 504600; in the data active = response above about 15%;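 note: plate controls were DMSO for no effect and reference compound for full effect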); conditions: V-ATPase proton transport, at 10 µM, stronger effect = higher value
[13] = tested on: anti-desmoglein-3 scFv antibody binding to human DSG3; test: blockers of pathogenic pemphigus antibody–desmoglein-3 binding – biochemical, validation compound set, bead-based, flow cytometry, pilot screen (AID 588368;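 active = binding below the plate cutoff, the plate median minus 3 SD, with a reading above zero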;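 note: signal is the median channel fluorescence of bead-bound GFP antibody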); conditions: Protein G beads, DSG3-Fc, scFv-GFP binding, at 10 µM, stronger effect = lower value
[14] = Nile Red efflux blockade in pump-expressing yeast – validation compound set, multiplex, phenotypic, pilot screen (AID 588506;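 active = efflux inhibition above 0.42, the validation set average plus 4 SD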;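 note: Nile Red retained in cells so higher fluorescence means more efflux inhibition; 0 = negative control wells and 1 = enniatin B 25 µM full block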); conditions: S. cerevisiae pump-expressing triplex, Nile Red efflux flow cytometry; at 10 µM; stronger effect = higher value; the pumps come from Candida albicans
[15] = target: ATP-binding cassette sub-family B member 6 (Homo sapiens) (UniProt Q9NP58); test: blockers of ABCB6-driven porphyrin uptake – K562-ABCB6 cells, flow cytometry, validation set, pilot screen (AID 588550;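 active = inhibition above the screen-wide mean plus 3 SD, about 51%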;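 note: 0% = DMSO wells and 100% = benzethonium chloride 70 µM positive control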); conditions: K562-ABCB6 porphyrin accumulation, 1 h, at 10 µM, stronger effect = higher value
[16] = AML differentiation inducers, ER-HoxA9 marrow cells – cell-based, GFP/MAC1 double positive, flow cytometry, validation set, primary screen (AID 588685;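 active = differentiation response of at least 50%, scaled between solvent and reference control, from cells with both markers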;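 note: compound exposure lasts four days before antibody staining and flow analysis; 0% = DMSO wells and 100% = 5 µM fulvestrant positive control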); conditions: stronger effect = higher value, normalized: vehicle 0, fulvestrant 100

Sequence of Beta-2 adrenergic receptor (Homo sapiens) (P07550 whole entry, looked up, the tested form may be a part): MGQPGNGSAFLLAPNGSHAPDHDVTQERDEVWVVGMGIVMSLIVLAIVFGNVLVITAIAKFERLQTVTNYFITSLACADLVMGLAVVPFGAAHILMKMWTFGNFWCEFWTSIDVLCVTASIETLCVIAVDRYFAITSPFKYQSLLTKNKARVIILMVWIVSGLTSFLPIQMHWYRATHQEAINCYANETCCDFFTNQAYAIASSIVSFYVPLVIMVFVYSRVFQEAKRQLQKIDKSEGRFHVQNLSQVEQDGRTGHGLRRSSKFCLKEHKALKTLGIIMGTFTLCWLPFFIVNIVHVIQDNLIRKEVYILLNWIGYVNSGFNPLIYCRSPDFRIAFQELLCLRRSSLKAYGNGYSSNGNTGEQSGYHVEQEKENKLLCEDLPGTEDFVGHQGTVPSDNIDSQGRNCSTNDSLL
Sequence of AP-2 complex subunit beta (Homo sapiens) (P63010 whole entry, looked up, the tested form may be a part, one chain of several): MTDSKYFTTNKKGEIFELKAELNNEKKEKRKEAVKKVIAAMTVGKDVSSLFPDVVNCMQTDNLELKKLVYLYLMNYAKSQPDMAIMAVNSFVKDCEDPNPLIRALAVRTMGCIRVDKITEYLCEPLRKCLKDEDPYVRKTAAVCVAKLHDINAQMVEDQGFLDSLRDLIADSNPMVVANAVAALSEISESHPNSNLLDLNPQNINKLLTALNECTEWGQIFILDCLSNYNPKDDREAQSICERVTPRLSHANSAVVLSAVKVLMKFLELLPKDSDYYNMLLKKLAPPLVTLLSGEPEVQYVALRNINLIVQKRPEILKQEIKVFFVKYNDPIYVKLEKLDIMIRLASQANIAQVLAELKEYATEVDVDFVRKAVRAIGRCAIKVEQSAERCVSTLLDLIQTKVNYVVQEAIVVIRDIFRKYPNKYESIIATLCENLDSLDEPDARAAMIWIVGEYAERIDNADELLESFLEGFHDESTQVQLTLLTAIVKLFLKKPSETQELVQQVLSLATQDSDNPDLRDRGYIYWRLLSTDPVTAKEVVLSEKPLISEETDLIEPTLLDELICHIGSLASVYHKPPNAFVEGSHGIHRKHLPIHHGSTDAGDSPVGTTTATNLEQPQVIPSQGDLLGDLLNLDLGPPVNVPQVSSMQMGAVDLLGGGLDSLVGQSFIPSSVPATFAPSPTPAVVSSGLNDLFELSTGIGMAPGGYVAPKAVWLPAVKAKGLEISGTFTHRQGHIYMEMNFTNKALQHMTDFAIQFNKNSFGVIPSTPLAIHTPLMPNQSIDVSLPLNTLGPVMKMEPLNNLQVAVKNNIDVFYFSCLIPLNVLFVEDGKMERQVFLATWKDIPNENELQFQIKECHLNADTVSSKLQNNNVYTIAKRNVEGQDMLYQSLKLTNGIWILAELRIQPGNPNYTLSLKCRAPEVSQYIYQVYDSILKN
Sequence of ATP-binding cassette sub-family B member 6 (Homo sapiens) (Q9NP58 whole entry, looked up): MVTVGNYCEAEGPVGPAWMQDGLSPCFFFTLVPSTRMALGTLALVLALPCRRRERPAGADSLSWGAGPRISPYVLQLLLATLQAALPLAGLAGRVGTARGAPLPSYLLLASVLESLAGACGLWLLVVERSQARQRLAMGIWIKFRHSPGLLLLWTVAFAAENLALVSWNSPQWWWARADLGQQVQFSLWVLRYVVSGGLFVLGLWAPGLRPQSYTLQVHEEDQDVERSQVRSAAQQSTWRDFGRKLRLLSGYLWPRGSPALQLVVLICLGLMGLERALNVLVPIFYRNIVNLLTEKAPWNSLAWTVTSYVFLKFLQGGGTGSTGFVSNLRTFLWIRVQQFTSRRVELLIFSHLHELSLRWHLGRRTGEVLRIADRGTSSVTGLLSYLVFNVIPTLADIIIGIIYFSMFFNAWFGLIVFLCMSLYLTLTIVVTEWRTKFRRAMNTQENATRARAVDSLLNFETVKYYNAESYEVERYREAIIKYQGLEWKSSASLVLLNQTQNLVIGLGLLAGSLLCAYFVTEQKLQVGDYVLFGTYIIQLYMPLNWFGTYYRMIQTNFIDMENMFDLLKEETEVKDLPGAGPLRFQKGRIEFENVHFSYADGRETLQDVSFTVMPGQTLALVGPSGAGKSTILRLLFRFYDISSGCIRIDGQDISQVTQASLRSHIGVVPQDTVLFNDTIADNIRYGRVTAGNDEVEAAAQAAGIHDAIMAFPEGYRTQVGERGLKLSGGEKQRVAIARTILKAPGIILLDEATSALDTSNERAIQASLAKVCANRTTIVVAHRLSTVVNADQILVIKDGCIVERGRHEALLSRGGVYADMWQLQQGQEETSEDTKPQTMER
Sequence of Integrin beta-1 (Homo sapiens) + Integrin alpha-4 (Homo sapiens) (P05556 whole entry, looked up): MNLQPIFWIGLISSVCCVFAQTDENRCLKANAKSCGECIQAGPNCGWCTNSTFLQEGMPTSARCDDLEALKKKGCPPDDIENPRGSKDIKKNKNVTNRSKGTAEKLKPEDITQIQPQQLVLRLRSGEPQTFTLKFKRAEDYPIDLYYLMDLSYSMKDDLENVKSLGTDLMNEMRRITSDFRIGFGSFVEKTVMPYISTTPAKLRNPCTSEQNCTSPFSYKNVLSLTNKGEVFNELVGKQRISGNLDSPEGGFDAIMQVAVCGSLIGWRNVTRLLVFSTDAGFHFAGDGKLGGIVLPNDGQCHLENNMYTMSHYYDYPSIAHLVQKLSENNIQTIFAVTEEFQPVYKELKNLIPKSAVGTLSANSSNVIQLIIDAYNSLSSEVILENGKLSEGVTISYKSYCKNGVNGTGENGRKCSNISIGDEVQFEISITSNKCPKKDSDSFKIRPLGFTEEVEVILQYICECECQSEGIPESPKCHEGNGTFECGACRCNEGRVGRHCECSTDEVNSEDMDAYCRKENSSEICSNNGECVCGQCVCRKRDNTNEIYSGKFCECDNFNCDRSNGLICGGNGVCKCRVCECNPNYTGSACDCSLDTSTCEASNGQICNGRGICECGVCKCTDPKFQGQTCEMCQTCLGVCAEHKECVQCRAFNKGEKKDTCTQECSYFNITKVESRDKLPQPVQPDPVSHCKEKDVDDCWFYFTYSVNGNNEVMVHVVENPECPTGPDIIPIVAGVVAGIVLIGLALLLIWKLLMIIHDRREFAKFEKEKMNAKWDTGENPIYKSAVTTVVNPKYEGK
Sequence of Integrin beta-1 (Homo sapiens) + Integrin alpha-4 (Homo sapiens) (P13612 whole entry, looked up): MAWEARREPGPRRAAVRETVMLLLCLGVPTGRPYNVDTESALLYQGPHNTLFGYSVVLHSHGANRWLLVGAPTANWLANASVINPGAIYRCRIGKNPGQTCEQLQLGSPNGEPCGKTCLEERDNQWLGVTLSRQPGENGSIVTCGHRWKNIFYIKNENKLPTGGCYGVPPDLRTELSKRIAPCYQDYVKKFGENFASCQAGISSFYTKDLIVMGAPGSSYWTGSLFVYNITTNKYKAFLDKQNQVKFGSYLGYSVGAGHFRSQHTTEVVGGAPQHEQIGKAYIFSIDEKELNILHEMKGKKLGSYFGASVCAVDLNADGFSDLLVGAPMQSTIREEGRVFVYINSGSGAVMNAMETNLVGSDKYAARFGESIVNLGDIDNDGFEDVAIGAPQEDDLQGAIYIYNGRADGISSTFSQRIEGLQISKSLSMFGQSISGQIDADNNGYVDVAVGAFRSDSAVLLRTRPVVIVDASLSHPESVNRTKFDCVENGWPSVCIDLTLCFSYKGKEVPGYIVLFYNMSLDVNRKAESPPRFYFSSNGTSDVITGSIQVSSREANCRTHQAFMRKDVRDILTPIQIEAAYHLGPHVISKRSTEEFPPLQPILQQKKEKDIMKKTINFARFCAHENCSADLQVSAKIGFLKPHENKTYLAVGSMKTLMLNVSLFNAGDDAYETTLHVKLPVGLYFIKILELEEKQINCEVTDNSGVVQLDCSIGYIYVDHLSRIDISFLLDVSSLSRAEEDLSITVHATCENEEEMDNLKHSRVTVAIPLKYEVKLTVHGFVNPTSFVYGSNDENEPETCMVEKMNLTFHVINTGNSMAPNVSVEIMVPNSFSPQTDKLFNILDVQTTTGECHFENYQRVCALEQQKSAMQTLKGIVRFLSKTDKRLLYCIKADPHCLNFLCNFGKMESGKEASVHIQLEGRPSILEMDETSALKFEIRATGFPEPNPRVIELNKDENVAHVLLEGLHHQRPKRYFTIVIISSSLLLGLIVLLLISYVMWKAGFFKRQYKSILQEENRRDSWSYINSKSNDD
Sequence of Beta-adrenergic receptor kinase 1 (Homo sapiens) (P25098 whole entry, looked up): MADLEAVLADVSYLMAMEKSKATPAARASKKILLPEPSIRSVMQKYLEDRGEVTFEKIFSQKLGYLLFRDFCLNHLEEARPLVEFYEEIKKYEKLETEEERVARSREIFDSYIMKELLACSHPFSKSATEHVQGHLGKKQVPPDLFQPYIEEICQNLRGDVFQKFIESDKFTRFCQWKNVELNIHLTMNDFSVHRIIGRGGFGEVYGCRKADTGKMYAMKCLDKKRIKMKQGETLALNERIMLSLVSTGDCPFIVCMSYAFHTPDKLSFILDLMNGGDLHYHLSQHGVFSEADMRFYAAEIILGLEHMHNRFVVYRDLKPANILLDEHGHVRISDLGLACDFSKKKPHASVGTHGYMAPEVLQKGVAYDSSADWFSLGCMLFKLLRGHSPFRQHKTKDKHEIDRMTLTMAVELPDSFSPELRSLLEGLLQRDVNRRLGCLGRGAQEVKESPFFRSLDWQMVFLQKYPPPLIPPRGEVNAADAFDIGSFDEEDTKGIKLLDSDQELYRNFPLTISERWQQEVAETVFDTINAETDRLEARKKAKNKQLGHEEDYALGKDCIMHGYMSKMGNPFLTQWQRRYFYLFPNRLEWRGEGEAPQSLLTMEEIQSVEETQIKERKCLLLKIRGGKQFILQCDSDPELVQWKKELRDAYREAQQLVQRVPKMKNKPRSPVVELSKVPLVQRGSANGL

COc1ccc2c(c1)c(=O)oc1cc3occ(C(C)(C)C)c3cc12
inactive: percent of DMSO control GFP [1] 103% | GFP response vs DMSO [2] 105% | percent response of DMSO control [3] 103% | GFP response vs DMSO [4] 109% | GFP response, % of DMSO [5] 108% | vesicle binding response [6] 138% | inhibition [7] 9.95% | superoxide response (% of plate) [8] 92.5% | aptamer binding inhibition [9] 0% | response [10] -15.7% | inhibition [11] 42.4% | binding (% of control) [13] 93.8% | efflux inhibition (fraction of control) [14] 0.21 | inhibition [15] 0% | differentiation response [16] -14.8%
60%: double positive events [6]
active: response [12] 29.4%

CCC1CCc2c(sc(NC(=O)c3cccnc3)c2C(N)=O)C1 (stereo not drawn)
inactive: percent of DMSO control GFP [1] 97.6% | GFP response vs DMSO [2] 102% | percent response of DMSO control [3] 96.4% | GFP response vs DMSO [4] 108% | GFP response, % of DMSO [5] 107% | vesicle binding response [6] 252% | inhibition [7] -38.6% | superoxide response (% of plate) [8] 99.6% | aptamer binding inhibition [9] 7% | response [10] -24.4% | inhibition [11] 5.47% | response [12] -30.9% | binding (% of control) [13] 98.3% | efflux inhibition (fraction of control) [14] -0.09 | inhibition [15] 14% | differentiation response [16] 38.4%
64.4%: double positive events [6]

O=C1c2ccccc2N2C(=O)c3ccccc3C2N1Cc1ccco1 (stereo not drawn)
inactive: percent of DMSO control GFP [1] 104% | GFP response vs DMSO [2] 104% | percent response of DMSO control [3] 110% | GFP response vs DMSO [4] 103% | GFP response, % of DMSO [5] 89.8% | vesicle binding response [6] 140% | inhibition [7] -2.43% | superoxide response (% of plate) [8] 95.6% | aptamer binding inhibition [9] 0% | response [10] -16.2% | inhibition [11] -5.51% | response [12] -3.39% | binding (% of control) [13] 99.6% | efflux inhibition (fraction of control) [14] 0.03 | inhibition [15] -8% | differentiation response [16] -1.65%
61%: double positive events [6]

CC(C)CCC1(CCNC(C)c2cccs2)CCOC(C)(C)C1 (stereo not drawn)
58.8%: double positive events [6]
inactive: percent of DMSO control GFP [1] 102% | GFP response vs DMSO [2] 108% | percent response of DMSO control [3] 97.8% | GFP response vs DMSO [4] 93.3% | GFP response, % of DMSO [5] 101% | vesicle binding response [6] 1220% | inhibition [7] -6.68% | superoxide response (% of plate) [8] 96.5% | aptamer binding inhibition [9] 0% | response [10] 8.29% | inhibition [11] 1.09% | response [12] -1.06% | binding (% of control) [13] 98.5% | efflux inhibition (fraction of control) [14] -0.17 | inhibition [15] 2% | differentiation response [16] 1.22%

CCOc1ccc(OCCSc2nc3ccccc3[nH]2)cc1
inactive: percent of DMSO control GFP [1] 98.2% | GFP response vs DMSO [2] 98.5% | percent response of DMSO control [3] 101% | GFP response vs DMSO [4] 108% | GFP response, % of DMSO [5] 83.3% | vesicle binding response [6] 186% | inhibition [7] 16% | superoxide response (% of plate) [8] 107% | aptamer binding inhibition [9] 4% | response [10] -17.3% | inhibition [11] -5.21% | response [12] 1.04% | binding (% of control) [13] 98.7% | efflux inhibition (fraction of control) [14] 0.05 | inhibition [15] 3% | differentiation response [16] -7.2%
60.3%: double positive events [6]

CC(C)C12CN3CC(C(C)C)(CN(C1)C3c1ccccc1)C2O (stereo not drawn)
63.9%: double positive events [6]
inactive: percent of DMSO control GFP [1] 98.9% | GFP response vs DMSO [2] 101% | percent response of DMSO control [3] 101% | GFP response vs DMSO [4] 101% | GFP response, % of DMSO [5] 109% | vesicle binding response [6] 110% | inhibition [7] 14.2% | superoxide response (% of plate) [8] 99.3% | aptamer binding inhibition [9] 6% | response [10] -12.3% | inhibition [11] 8.13% | response [12] -11% | binding (% of control) [13] 104% | efflux inhibition (fraction of control) [14] -0.09 | inhibition [15] 6% | differentiation response [16] -0.06%

O=C1[C@@H]2CSCN2C(=O)CN1Cc1ccc(F)cc1
inactive: percent of DMSO control GFP [1] 107% | GFP response vs DMSO [2] 95.2% | percent response of DMSO control [3] 106% | GFP response vs DMSO [4] 82% | GFP response, % of DMSO [5] 94.8% | vesicle binding response [6] 235% | inhibition [7] -3.16% | superoxide response (% of plate) [8] 111% | aptamer binding inhibition [9] 2% | response [10] 5.93% | inhibition [11] -4.78% | response [12] -2.17% | binding (% of control) [13] 83.8% | efflux inhibition (fraction of control) [14] -0.21 | inhibition [15] 6% | differentiation response [16] -21.6%
61.3%: double positive events [6]

S=C(NCc1ccccc1)NCc1cccc(CNC(=S)NCc2ccccc2)c1
inactive: percent of DMSO control GFP [1] 105% | GFP response vs DMSO [2] 98.6% | percent response of DMSO control [3] 93.8% | GFP response vs DMSO [4] 108% | GFP response, % of DMSO [5] 120% | vesicle binding response [6] 205% | inhibition [7] 9.1% | superoxide response (% of plate) [8] 81.9% | aptamer binding inhibition [9] -2% | response [10] -21.3% | inhibition [11] 2.64% | response [12] -2.61% | binding (% of control) [13] 100% | efflux inhibition (fraction of control) [14] 0.33 | inhibition [15] 2% | differentiation response [16] 1.91%
62.4%: double positive events [6]

COC(=O)c1[nH]c(=O)c2ccccc2c1O
62.3%: double positive events [6]
inactive: percent of DMSO control GFP [1] 101% | GFP response vs DMSO [2] 95.2% | percent response of DMSO control [3] 101% | GFP response vs DMSO [4] 110% | GFP response, % of DMSO [5] 100% | vesicle binding response [6] 159% | inhibition [7] 0.94% | superoxide response (% of plate) [8] 104% | aptamer binding inhibition [9] 1% | response [10] -13.2% | inhibition [11] -7.21% | response [12] 2.12% | binding (% of control) [13] 101% | efflux inhibition (fraction of control) [14] 0.01 | differentiation response [16] 18.4%
active: inhibition [15] 109%
